HCMV inh: inhibitors of human cytomegalovirus; HFF cells, HCMV-luciferase reporter, 72 h; active compounds read low; activity change, negative = inhibition, % at 57.5 µM; 410,000 tested, 4.5% active; AID 1259415; in the data active = activity change below about -60%; inconclusive = no clear call, values can overlap the other calls; inactive = above about -39%; note: % is set by controls: 0 for no effect and ±100 for the full control effect
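Steps: HFFs plated, 16 h 37C; compounds added; HCMV-luciferase added to MOI 1 PFU/cell; 72 h 37C; OneGlo reagent, 5 min room temperature; luminescence read, normalized to controls.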
Shiga toxin inh: Shiga toxin inhibition. Vero cells, Shiga toxin protein synthesis inhibition reporter. inhibition, % at 38.7 µM. 290,000 tested, 9.2% active. AID 2315; in the data active = inhibition mostly above about 28%, no sharp cut-off; inactive = mostly below about 43%; note: 0% is about no effect
Pf growth 48h: inhibits P. falciparum growth in the first generation, 48 h. P. falciparum luciferase growth in erythrocytes, 48 h. Potency, µM (titrated, usually from 28.7 µM), for the others: top-dose activity change, negative = inhibition, hits mostly inhibitors. 310,000 tested, 5.9% active. AID 504832; note: potency is the fitted concentration of half-maximal effect; % is set by controls: 0 for no effect and ±100 for the full control effect
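Luciferase-expressing P. falciparum in infected erythrocytes (2% hematocrit, 0.1% parasitemia final) in RPMI 1640/0.5% Albumax were exposed to compound for 48 hours at 37 C, 5% CO2; growth read as luminescence.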
HCV inh: inhibitors of hepatitis C virus infection. Huh7.5.1 HCVcc-Cre infection, luciferase reporter, 44 h. Potency, µM (top dose mostly 41.8 µM), for inactives: at the top dose activity change, negative = inhibition, hits mostly inhibitors. 340,000 tested, 3.4% active; note: potency is the fitted concentration of half-maximal effect; % is set by controls: 0 for no effect and ±100 for the full control effect
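Cells (1,000/well) were plated 4 h before compound, then infected with HCVcc-Cre virus (~0.5 moi). After 44 h further culture, infection was read as luciferase luminescence following a 15 min substrate incubation at room temperature.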
Pf growth 96h: P. falciparum growth inhibition at 96 hours | P. falciparum luciferase reporter growth, 96 h | Potency, µM (series often up to 28.7 µM), inactives show at the top dose activity change, negative = inhibition, usual class: inhibitors | 320,000 tested, 6.9% active | AID 504834; note: potency is the fitted concentration of half-maximal effect; % is set by controls: 0 for no effect and ±100 for the full control effect
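Two-generation exposure (96 h) targets delayed-death phenotype. Reporter parasites carrying integrated firefly luciferase, in red cells at 2% hematocrit and 0.05% parasitemia final, kept at 37 C, 5% CO2; luminescence loss indicates inhibition.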
Cycloheximide cs: affects cycloheximide protein synthesis inhibition readout, counter-screen; cell reporter, cycloheximide protein synthesis inhibition counterscreen; max response, %; 300,000 tested, 12% active; AID 2314; in the data active = max response mostly above about 13%, no sharp cut-off; inactive = mostly below about 14%; note: read at 38.3 µM for the half of the compounds with a filed dose; 0% is about no effect
* = called active by the depositor; ? = inconclusive; . = no result shown; + = active, no number. An excerpt weighted towards active compounds, which were near 21% of everything screened. Unless noted, calls come from the whole dose curve; as a rule, active = well fitted inhibition curve with a large enough effect; inconclusive = small, poorly fitted or top-dose-only effect, or another doubt; inactive = no such curve, though single readings can be large or run the other way.

SMILES	HCMV inh	Shiga toxin inh	Pf growth 48h	HCV inh	Pf growth 96h	Cycloheximide cs
CCc1ccc2c(c1)C(c1cccs1)=NNC(c1cccnc1)=N2	-13	-40	?	-14%	?	0
CC1CCC(=O)N(CCOc2ccccc2)CC1 (stereo not drawn)	73	58*	98%	5%	-34%	39*
Fc1ccc(/C=N/Nc2nccnc2Cl)cc1	49	96*	141%	4%	?	40*
O=C(Nc1ccc2oc(-c3cccnc3)nc2c1)c1ccc(-c2cccc(OC(F)(F)F)c2)o1	-82*	.	.	.	.	.
CC=C1COC(C(=O)NCCOCCO)(C(F)(F)F)C=C1C=C(C)C (stereo not drawn)	.	39	.	.	.	-1
CCOC(=O)c1ccc(-c2ccc(/C=N/NC(=O)CN(c3cccc(C)c3)S(C)(=O)=O)o2)cc1	33	-5	52%	-2%	?	2
COc1ccc(CC(=O)N2CCN(C)CC2)cc1	1	-13	43%	.	100%	9
O=C(NC1CCCC1)C1CCCN(S(=O)(=O)c2ccc(F)cc2)C1 (stereo not drawn)	-17	4	-17%	-11%	?	-4
Cn1nc(C(C)(C)C)cc1C(=O)O	-8	-9	12%	27%	9.3µM*	-1
CCn1nc(C)c(CN2CCCCC2C(=O)Nc2ccc(Oc3cccnc3)cc2)c1C (stereo not drawn)	.	-3	?	11µM*	7%	9
Cc1ccccc1-n1ncc2c(SCC(=O)NC3CCCC3)ncnc21	-72*	71*	?	4µM*	?	32
CC(C)c1ccc(S(=O)(=O)N2CCN(C(=O)n3ccnc3)CC2)cc1	?	.	?	-18%	5.2µM*	.
Cc1ccc(S(=O)(=O)NC(C)(C)CSc2nnc(Nc3ccccc3)s2)cc1	-25	-19	.	18µM*	12µM*	-3
O=C(CSc1nccn1Cc1ccccc1)Nc1ccc2c(c1)OCCO2	54	.	.	.	.	.
O=C1CCN(Cc2nnnn2CC2CCCO2)c2ccccc2N1 (stereo not drawn)	.	51	20%	-1%	15µM*	-3
O=C1O/C(=C\c2ccccc2)c2ccccc21	-36	45*	21%	12%	?	31*
CC(=O)[C@H]1CC[C@@H](c2ccccc2)N(S(=O)(=O)c2ccc(C)cc2)C1	18	.	.	.	.	.
COc1ccc(NC(=O)C(NC(=O)/C=C\c2ccc3c(c2)OCO3)c2ccc(C)cc2)cc1 (stereo not drawn)	-15	.	.	.	.	.
COc1ccc2nc(NC(=O)c3ccc(-n4nc(C)cc4C)cc3)sc2c1	-106*	-16	?	-19%	20%	-3
CCN(C(=O)c1cn(CC)c(=O)c2cc(OC)c(OC)cc12)c1ccc(C)c(C)c1	-1	.	.	.	.	.
CC[C@@H](C)[C@H](NC(=O)OCc1ccccc1)c1nnc([C@@H](NC(=O)OCc2ccccc2)[C@@H](C)CC)o1	9	-1	10µM*	?	10µM*	1
CCCN(CC(=O)Nc1ccccc1C)C(=O)c1oc2ccc(OCC)cc2c1C	-36	.	2.9µM*	?	7.4µM*	.
CCCn1c(=N)c(C(=O)NCc2cccnc2)cc2c(=O)n3cc(C)ccc3nc21	-19	.	.	.	.	.
Cc1cc(C(F)F)n2nc(C(=O)Nc3ccc(C(C)C)cc3)nc2n1	-1	.	.	.	.	.
O=C(COC(=O)C1=COCCO1)Nc1cc(C(F)(F)F)ccc1Cl	1	.	.	-3%	.	.
CCCCN(CC)CCNC(=O)c1cc2c(=O)oc3ccc(C)cc3c2s1	5	.	.	.	.	.
CN(C)c1ccc(CN(C(=O)c2cc3ccccc3oc2=O)C2CCS(=O)(=O)C2)cc1 (stereo not drawn)	46	63*	-16%	-14%	?	47*
O=C(COc1ccc(Cl)cc1Cl)c1ccc[nH]1	-20	57*	38%	11%	172%	31*
